Screens (PubChem)
This is a sample that favours compounds with a hit; in the whole collection about 1.4% have one here.
pCIP destab – compounds decreasing mouse p/CIP protein stability. 0.01% of 290,000 active. F442A p/CIP-EGFP cells, EGFP fluorescence, 16 h. decrease of EGFP signal, % at 10 µM. Q05BA5;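 active = EGFP signal decrease of at least 30% at 10 µM or well 3 SD below plate mean, unless failing retest; inactive = the rest, including hits failing retest or dose response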
MsrA act – activators of bovine methionine sulfoxide reductase A; activation, % at 10.6 µM; 0.3% of 360,000 active; purified bovine MsrA, absorbance read-out; in the data active = activation above about 7.5%
MsrA inh – inhibitors of bovine MsrA. purified bovine MsrA, absorbance read-out. inhibition, % at 15.5 µM. 0.75% of 360,000 active
14-3-3 Bad PPI – disrupts binding of bovine 14-3-3 zeta to phospho-Bad peptide; P63103; TR-FRET 14-3-3zeta/Dy647-pBad peptide displacement, 1 h; inhibition, % at 21.7 µM; 0.71% of 220,000 active; AID 781;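 active = inhibition above about 70%, limit read from the data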
Target sequence (P63103 whole entry, looked up): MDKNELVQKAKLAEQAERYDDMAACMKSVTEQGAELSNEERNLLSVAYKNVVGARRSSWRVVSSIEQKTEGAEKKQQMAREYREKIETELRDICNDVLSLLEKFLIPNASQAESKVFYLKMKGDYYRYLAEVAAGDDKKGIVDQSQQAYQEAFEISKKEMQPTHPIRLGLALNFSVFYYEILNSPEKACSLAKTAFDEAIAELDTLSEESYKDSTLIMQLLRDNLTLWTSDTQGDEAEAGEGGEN
MsrA conf – confirmation of bovine MsrA inhibitors; shares compounds with MsrA inh; purified bovine MsrA, absorbance read-out; inhibition, % at 15.5 µM; 41% of 2,300 active;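 note: coupled to thioredoxin reductase with NADPH and selenocystamine and DMSO as substrate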
A number is an active result. Cut-off read from the data, not from the text of the source, unless noted: active = inhibition above about 4.5%; inactive = the rest.

How did O=C(CSc1ncccn1)NNC(=O)c1ccccc1 do in these assays?
pCIP destab: inactive; MsrA act: inactive; MsrA inh: inactive

Results for O=C1CC(C(=O)Nc2ccccc2)S/C(=N\N=C\c2ccco2)N1 (stereo not drawn) ?
pCIP destab: inactive; MsrA act: inactive; MsrA inh: 5.0; 14-3-3 Bad PPI: inactive; MsrA conf: 5.4

Results for Cc1ccc(C(=O)N/N=C/c2ccc(-c3ccc(Br)cc3[N+](=O)[O-])o2)o1 ?
pCIP destab: inactive; MsrA act: inactive; MsrA inh: inactive

How did FC(F)(F)c1ccc(N=Cc2sc(N3CCOCC3)nc2-c2ccccc2)cc1 do in these assays?
pCIP destab: inactive; MsrA act: inactive; MsrA inh: 18; 14-3-3 Bad PPI: inactive; MsrA conf: 17

How did Cc1nc(Cl)cc(N/N=C/c2ccc(O)cc2O)n1 do in these assays?
pCIP destab: inactive; MsrA act: inactive; MsrA inh: 5.7; MsrA conf: 6.2

How did O=C(N[C@@H](Cc1ccccc1)C(=O)N1CCN(S(=O)(=O)c2ccc(F)cc2)CC1)c1ccco1 do in these assays?
MsrA act: inactive; MsrA inh: inactive

Results for Cc1cc(C)nc(N/N=C/c2ccccc2)n1 ?
pCIP destab: inactive; MsrA act: inactive; 14-3-3 Bad PPI: inactive

Results for CC(=O)Nc1nc2cc(C(N)=O)ccc2s1 ?
MsrA act: inactive; MsrA inh: inactive

What do the screens show for `N#Cc1c(NCCCO)nc(-c2ccco2)c2c1CCCC2`?
pCIP destab: inactive; MsrA act: inactive; MsrA inh: 9.5; 14-3-3 Bad PPI: inactive; MsrA conf: 7.6

What do the screens show for `Cc1ccc(-c2ccc(/C=N/n3cnnc3)o2)cc1Cl`?
pCIP destab: inactive; MsrA act: inactive; MsrA inh: 5.0; 14-3-3 Bad PPI: inactive; MsrA conf: inactive

How did CN1c2ccsc2/C(=N/NC(=O)c2c(F)cccc2F)CS1(=O)=O do in these assays?
pCIP destab: inactive; MsrA act: inactive; MsrA inh: inactive; 14-3-3 Bad PPI: inactive

How did COc1cc(/C=C(\C#N)C(=O)NCC2CCCO2)ccc1OCC(=O)O (stereo not drawn) do in these assays?
pCIP destab: inactive; MsrA act: inactive; MsrA inh: 5.5; 14-3-3 Bad PPI: inactive; MsrA conf: inactive

What do the screens show for `c1ccc(-c2ccccc2OCCOCCN2CCNCC2)cc1`?
pCIP destab: inactive; MsrA act: inactive; MsrA inh: inactive; 14-3-3 Bad PPI: inactive

Results for O=C(O)c1ccc(NC2=C/C(=N/S(=O)(=O)c3cccs3)c3ccccc3C2=O)cc1 ?
MsrA act: inactive; MsrA inh: 62.2; MsrA conf: 65.9

What do the screens show for `S=C1NC2(CCCCC2)Nc2ccccc21`?
pCIP destab: inactive; MsrA act: inactive; MsrA inh: 6.4; 14-3-3 Bad PPI: inactive; MsrA conf: 7.2

What do the screens show for `Fc1cccc(/C=N/Nc2cc(N3CCOCC3)ncn2)c1`?
pCIP destab: inactive; MsrA act: inactive; MsrA inh: 4.9; MsrA conf: inactive

How did CC(C)Oc1ccc(S(=O)(=O)N2CCOCC2)cc1NC(=O)Cc1cccs1 do in these assays?
MsrA act: inactive; MsrA inh: inactive

How did COc1ccc(Cn2c(C)cc(O)cc2=O)cc1 do in these assays?
MsrA inh: inactive

Results for Cc1ccc(-c2cc(C(=O)O)c3sc(N4CCCCC4)nc3n2)cc1 ?
pCIP destab: inactive; MsrA act: inactive; MsrA inh: inactive; 14-3-3 Bad PPI: inactive

Results for Nc1nonc1C(=O)N/N=C/c1ccc(-c2cccc(C(=O)O)c2)o1 ?
pCIP destab: inactive; 14-3-3 Bad PPI: inactive

What do the screens show for `Cc1cccc(NC(=O)C2=C(O)c3ccccc3N(C)S2(=O)=O)c1`?
pCIP destab: inactive; MsrA act: inactive; MsrA inh: inactive; 14-3-3 Bad PPI: inactive

What do the screens show for `O=C(/C=C/c1ccccc1)c1ccccc1`?
pCIP destab: inactive; MsrA act: inactive; MsrA inh: inactive; 14-3-3 Bad PPI: inactive

How did CCCCCCCCN1C(=O)[C@@H](CC(=O)NCCCN2CCCC2=O)C[C@@]2(C(=O)OC)C1=C[C@H](C1CCCC1)O[C@@H]2C do in these assays?
MsrA inh: inactive

What do the screens show for `CC(/C=N/NC(=O)c1nnn(-c2nonc2N)c1CN(C)C)=C\c1ccco1`?
pCIP destab: inactive; MsrA act: inactive; MsrA inh: 6.2; 14-3-3 Bad PPI: inactive; MsrA conf: 7.3

Results for COc1ccc(C=C2SC(=S)NC2=O)c(OC)c1OC ?
MsrA act: inactive; MsrA inh: 4.8; MsrA conf: inactive

How did COc1ccccc1/C=N/NC(=O)CN(C1=NS(=O)(=O)c2ccccc21)c1ccccc1 do in these assays?
pCIP destab: inactive; MsrA act: inactive; MsrA inh: 6.1; 14-3-3 Bad PPI: inactive; MsrA conf: inactive

Results for CCOC(=O)/C(C#N)=C/Nc1ccccc1OC ?
pCIP destab: inactive; MsrA act: inactive; MsrA inh: 12.3; 14-3-3 Bad PPI: inactive; MsrA conf: 12.4

How did N#CC(c1ccccc1O)N1N=C(c2ccccc2)CC1c1ccccc1 (stereo not drawn) do in these assays?
pCIP destab: inactive; MsrA act: inactive; MsrA inh: inactive; 14-3-3 Bad PPI: inactive

What do the screens show for `Cc1cc2oc(=O)cc(CN3CCOCC3)c2c(C)c1Cl`?
pCIP destab: inactive; MsrA act: inactive; MsrA inh: inactive

Results for CCOC(=O)N[C@H](C(=O)N1CCC[C@H]1C(=O)NCCc1ccccc1Cl)c1ccccc1 ?
MsrA inh: inactive

How did Cc1cc2c(c(=O)o1)[C@@]1(C(=O)N(C)c3ccccc31)C1=C(CC3(CCCCC3)OC1=O)O2 do in these assays?
MsrA inh: inactive

What do the screens show for `COc1cc(/C=N/NC(=O)c2cc(-c3ccco3)nc3ccccc23)cc(OC)c1O`?
pCIP destab: inactive; MsrA act: inactive; MsrA inh: 4.7; 14-3-3 Bad PPI: inactive; MsrA conf: inactive

Results for COc1ccc(C(=O)/C=C/Nc2cc(C)on2)cc1 ?
pCIP destab: inactive; MsrA act: inactive; MsrA inh: 6.6; 14-3-3 Bad PPI: inactive; MsrA conf: 6.2

What do the screens show for `COC(=O)C1=C(C)N(Cc2cccc(C(F)(F)F)c2)C(=NCc2ccc(OC)cc2)NC1c1ccccc1C(F)(F)F` (stereo not drawn)?
MsrA inh: inactive

How did Nc1nonc1-c1nc2ccccc2n1CC(=O)N/N=C/c1ccc(-c2ccccc2C(=O)O)o1 do in these assays?
pCIP destab: inactive; MsrA act: inactive; MsrA inh: 7.3; 14-3-3 Bad PPI: inactive; MsrA conf: 6.9

Results for COc1ccc(C(=O)/C(C#N)=N/Nc2ccccc2[N+](=O)[O-])cc1 ?
pCIP destab: inactive; MsrA act: inactive; MsrA inh: inactive; 14-3-3 Bad PPI: inactive

Results for NS(=O)(=O)c1ccc2nc(NC(=O)c3ccc(Br)o3)sc2c1 ?
pCIP destab: inactive; MsrA act: inactive; MsrA inh: 4.8; 14-3-3 Bad PPI: inactive; MsrA conf: 5.7

Results for Cc1cccc(/C=N\Nc2cn[nH]c(=O)c2Cl)c1 ?
pCIP destab: inactive; MsrA act: inactive; MsrA inh: 8.1; 14-3-3 Bad PPI: inactive; MsrA conf: 5.0
